biological target: POU1 (OCT1 POU domain);BOB1 (OBF1, OCA-B) (human;human, UniProt P14859;Q16633 260-458;1-256, |); test: EMSA-SELEX-seq; with BOB1 (ternary complex band); 20 mM Tris-HCl pH 7.6, 140 mM NaCl, 10% glycerol, 0.5 mM EDTA, 0.05% Triton X-100, 0.1 mg/mL BSA, 0.1 mg/mL poly(dI-dC), 5 mM DTT, room temperature, 20 min; high values mean tight binding; details: protein: recombinant;recombinant; copies: 1;1; dsDNA, one strand shown
How it was run: (§1)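 With or without 28 ng coactivator protein, 30 ng of tagged POU-domain protein was combined with 300 ng of a PCR-amplified double-stranded random 35-nt library in 20 μL Tris–HCl pH 7.6 binding buffer for 20 min at RT. The protein came from E. coli BL21 and had been purified under denaturing conditions and renatured. Four rounds of cutting complex bands from native 6% PAGE, elution and PCR amplification preceded Illumina sequencing. The binding preference figure is the percentage of sequenced 8-mers matching a motif pattern.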

Row | Sequence | binding signal
1 | AGGACAAT | 0.0496 % of ANNNNAAN 8-mers
2 | ACGTCAAA | 0.0371 % of ANNNNAAN 8-mers
3 | ACTATAAG | 0.03 % of ANNNNAAN 8-mers
4 | AATCTAAC | 0.0316 % of ANNNNAAN 8-mers
5 | ACTTTAAG | 0.0332 % of ANNNNAAN 8-mers
6 | AGCGGAAC | 0.0129 % of ANNNNAAN 8-mers
7 | AATGCAAA | 2.58 % of ANNNNAAN 8-mers
8 | ATTTAAAG | 0.152 % of ANNNNAAN 8-mers
9 | ATGCGAAC | 0.0386 % of ANNNNAAN 8-mers
10 | ATCCCAAT | 0.025 % of ANNNNAAN 8-mers
11 | AGTTCAAC | 0.0246 % of ANNNNAAN 8-mers
12 | ATTTCAAA | 0.103 % of ANNNNAAN 8-mers
13 | AAAACAAT | 0.0913 % of ANNNNAAN 8-mers
14 | ATCGTAAG | 0.0379 % of ANNNNAAN 8-mers
15 | AATAGAAT | 0.0921 % of ANNNNAAN 8-mers
16 | AGATCAAA | 0.0414 % of ANNNNAAN 8-mers
17 | AGCGAAAC | 0.0137 % of ANNNNAAN 8-mers
18 | AACGAAAT | 0.0675 % of ANNNNAAN 8-mers
19 | ACAACAAC | 0.0133 % of ANNNNAAN 8-mers
20 | ACAAAAAC | 0.0706 % of ANNNNAAN 8-mers

Row | Sequence | binding signal
21 | ATTATAAA | 0.0691 % of ANNNNAAN 8-mers
22 | AACATAAA | 0.0527 % of ANNNNAAN 8-mers
23 | AGATTAAT | 0.0901 % of ANNNNAAN 8-mers
24 | AGTTCAAT | 0.046 % of ANNNNAAN 8-mers
25 | ACATGAAG | 0.03 % of ANNNNAAN 8-mers
26 | ACCCGAAG | 0.0129 % of ANNNNAAN 8-mers
27 | ACGCAAAC | 0.103 % of ANNNNAAN 8-mers
28 | AATCAAAT | 0.419 % of ANNNNAAN 8-mers
29 | ACCGCAAT | 0.0199 % of ANNNNAAN 8-mers
30 | ATAGCAAC | 0.0207 % of ANNNNAAN 8-mers
31 | AACGAAAA | 0.0597 % of ANNNNAAN 8-mers
32 | AGGTAAAC | 0.0792 % of ANNNNAAN 8-mers
33 | AATGGAAT | 0.125 % of ANNNNAAN 8-mers
34 | ACATAAAA | 0.073 % of ANNNNAAN 8-mers
35 | ATTGGAAA | 0.11 % of ANNNNAAN 8-mers
36 | ACAATAAT | 0.0515 % of ANNNNAAN 8-mers
37 | AGAAAAAA | 0.0812 % of ANNNNAAN 8-mers
38 | ACACAAAG | 0.0418 % of ANNNNAAN 8-mers
39 | AACTGAAG | 0.0215 % of ANNNNAAN 8-mers
40 | ACATCAAA | 0.0363 % of ANNNNAAN 8-mers

biological target: T1, POU2 (OCT2 POU domain);BOB1 (OBF1, OCA-B) (human;human, UniProt P09086;Q16633 175-386;1-256, |); test: as above; details: protein: recombinant;recombinant; copies: 1;1; dsDNA, one strand shown
T1 sequence 1: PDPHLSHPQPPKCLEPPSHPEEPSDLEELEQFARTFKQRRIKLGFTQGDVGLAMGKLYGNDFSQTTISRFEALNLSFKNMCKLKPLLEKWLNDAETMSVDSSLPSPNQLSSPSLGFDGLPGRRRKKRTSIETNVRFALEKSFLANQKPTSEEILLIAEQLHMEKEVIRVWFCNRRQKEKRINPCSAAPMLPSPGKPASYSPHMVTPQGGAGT
T1 sequence 2: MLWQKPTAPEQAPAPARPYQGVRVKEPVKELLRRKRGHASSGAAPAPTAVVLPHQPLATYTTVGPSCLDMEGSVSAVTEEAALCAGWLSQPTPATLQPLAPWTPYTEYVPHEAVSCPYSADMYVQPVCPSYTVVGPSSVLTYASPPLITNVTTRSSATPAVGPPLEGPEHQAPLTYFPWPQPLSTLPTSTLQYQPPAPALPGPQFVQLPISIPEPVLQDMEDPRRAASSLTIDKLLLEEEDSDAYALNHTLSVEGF
How it was run: as §1

Row | Sequence | binding signal
41 | AGGACAAT | 0.0421 % of ANNNNAAN 8-mers
42 | ACGTCAAA | 0.0173 % of ANNNNAAN 8-mers
43 | ACTATAAG | 0.0314 % of ANNNNAAN 8-mers
44 | AATCTAAC | 0.0272 % of ANNNNAAN 8-mers
45 | ACTTTAAG | 0.0322 % of ANNNNAAN 8-mers
46 | AGCGGAAC | 0.0157 % of ANNNNAAN 8-mers
47 | AATGCAAA | 3.21 % of ANNNNAAN 8-mers
48 | ATTTAAAG | 0.0759 % of ANNNNAAN 8-mers
49 | ATGCGAAC | 0.0347 % of ANNNNAAN 8-mers
50 | ATCCCAAT | 0.033 % of ANNNNAAN 8-mers
51 | AGTTCAAC | 0.0173 % of ANNNNAAN 8-mers
52 | ATTTCAAA | 0.0751 % of ANNNNAAN 8-mers
53 | AAAACAAT | 0.0735 % of ANNNNAAN 8-mers
54 | ATCGTAAG | 0.0388 % of ANNNNAAN 8-mers
55 | AATAGAAT | 0.121 % of ANNNNAAN 8-mers
56 | AGATCAAA | 0.0355 % of ANNNNAAN 8-mers
57 | AGCGAAAC | 0.0198 % of ANNNNAAN 8-mers
58 | AACGAAAT | 0.0636 % of ANNNNAAN 8-mers
59 | ACAACAAC | 0.0124 % of ANNNNAAN 8-mers
60 | ACAAAAAC | 0.0405 % of ANNNNAAN 8-mers

Row | Sequence | binding signal
61 | ATTATAAA | 0.0801 % of ANNNNAAN 8-mers
62 | AACATAAA | 0.0627 % of ANNNNAAN 8-mers
63 | AGATTAAT | 0.106 % of ANNNNAAN 8-mers
64 | AGTTCAAT | 0.0421 % of ANNNNAAN 8-mers
65 | ACATGAAG | 0.0355 % of ANNNNAAN 8-mers
66 | ACCCGAAG | 0.0132 % of ANNNNAAN 8-mers
67 | ACGCAAAC | 0.0512 % of ANNNNAAN 8-mers
68 | AATCAAAT | 0.301 % of ANNNNAAN 8-mers
69 | ACCGCAAT | 0.0264 % of ANNNNAAN 8-mers
70 | ATAGCAAC | 0.0405 % of ANNNNAAN 8-mers
71 | AACGAAAA | 0.0462 % of ANNNNAAN 8-mers
72 | AGGTAAAC | 0.0537 % of ANNNNAAN 8-mers
73 | AATGGAAT | 0.147 % of ANNNNAAN 8-mers
74 | ACATAAAA | 0.0925 % of ANNNNAAN 8-mers
75 | ATTGGAAA | 0.0735 % of ANNNNAAN 8-mers
76 | ACAATAAT | 0.0528 % of ANNNNAAN 8-mers
77 | AGAAAAAA | 0.0561 % of ANNNNAAN 8-mers
78 | ACACAAAG | 0.0305 % of ANNNNAAN 8-mers
79 | AACTGAAG | 0.0338 % of ANNNNAAN 8-mers
80 | ACATCAAA | 0.0239 % of ANNNNAAN 8-mers

— publication PMC10812921, “Transcriptional Coactivator BOB1 (OBF1, OCA-B) Modulates the Specificity of DNA Recognition by the POU-Domain Factors OCT1 and OCT2 in a Monomeric Configuration”
